Here are results for 13 compounds from PubChem BioAssay (NCATS).

Several values for one entry are separate records, joined by “and”; a condition that tells them apart may be missing. Equal entries are not always repeated. Results filed as inconclusive are left out. A number with no mark means an inactive call. Activity calls are given as the source filed them. The call rests on the fitted dose curve; in most records, active means well fitted curve in the direction sought with a large enough effect; inconclusive means small, poorly fitted or top-dose-only effect, or another doubt; inactive means no such curve, though single readings can be large; an effect the other way counts as inactive or inconclusive.

Test [1] has as its target Cytochrome P450 3A7 (Homo sapiens) (UniProt P24462). Description: Cytochrome P450 family 3 subfamily A member 7 (CYP3A7) small molecule antagonists: luciferase biochemical qHTS assay (AID 1963596). Further: nearly all actives have a fitted effect of over 40% in size. Further: potency means the concentration at half of the fitted maximal effect. In short, it runs like this: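 P450-Glo luminescent assay: CYP3A7 enzyme converts a proluciferin substrate to luciferin, detected by luciferase reagent; light proportional to activity. Compounds in DMSO preincubated 10 min with enzyme-substrate mix at room temperature, then NADPH regeneration added for 1 h.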

A short description of test [2]: Viability qHTS for spleen associated tyrosine kinase inhibitor (SYKi) naive MV4-11 cells (AID 1963823). Further: nearly all actives have a fitted effect of over 40% in size. Further: potency means the concentration at half of the fitted maximal effect. In short, it runs like this:
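In this viability screen, compounds acted on SYK inhibitor naive MV4-11 cells for three days (72 hr, 37 C). Remaining viable cells were measured by CellTiter-Glo luminescence following a 10 min room-temperature development.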
For orientation: qHTS replaces the single test concentration by a dilution series.

Test [3] can be described thus: Viability qHTS for spleen associated tyrosine kinase inhibitor (SYKi) drug resistant MV4-11 cells (AID 1963824). Further: nearly all actives have a fitted effect of over 35% in size. Further: potency means the concentration at half of the fitted maximal effect. In short, it runs like this: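 SYK-inhibitor-resistant MV4-11 AML cells were seeded at 500 per well onto compound and cultured 72 hours (37 °C, 5% CO2). CellTiter-Glo was then added, and after 10 min at room temperature, luminescence gave viability.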
Test [4] is described as follows: Quantitative highthroughput screen to assess conditional lethalithy of NOMO1 cells grown in RPMI1640 with untreated serum (RPMI+s) (AID 1963876). Further: nearly all actives have a fitted effect of over 35% in size. Further: potency means the concentration at half of the fitted maximal effect.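 On Viability: 100% = DMSO wells and 0% = empty wells without cells.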 In short, it runs like this: (§1)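 Each medium arm—HPLM with 10% dialyzed FBS, or RPMI1640 with 5 mM glucose and 10% untreated or dialyzed FBS—was screened against an 11-point, 3-fold compound titration for 48 h at 37 °C, with CellTiter-Glo luminescence as endpoint.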

A short description of test [5]: Quantitative highthroughput screen to assess conditional lethalithy of NOMO1 cells grown in RPMI1640 with dialyzed fetal bovine serum (RPMI+ds) (AID 1963877). Further: nearly all actives have a fitted effect of over 30% in size. Further: potency means the concentration at half of the fitted maximal effect.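 On Viability: series mostly up to about 46 µM; 100% = DMSO control wells and 0% = empty wells.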 In short, it runs like this:
as §1

The nature of test [6]: Quantitative highthroughput screen to assess conditional lethalithy of NOMO1 cells grown in Human Plasma-Like Medium with dialyzed fetal bovine serum (HPLM+ds) (AID 1963878). Further: nearly all actives have a fitted effect of over 35% in size. Further: potency means the concentration at half of the fitted maximal effect.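 On Viability: 100% = DMSO wells and 0% = empty wells on each plate.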 Summed up: as §1
A short description of test [7]: Quantitative highthroughput screen to assess conditional lethalithy of SEM cells grown in RPMI1640 with unreated serum (RPMI+s) (AID 1963883). Further: nearly all actives have a fitted effect of over 35% in size. Further: potency means the concentration at half of the fitted maximal effect.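 On Viability: 100% = DMSO wells and 0% = empty wells without cells.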 Summed up: as §1
Test [8] in a line: Quantitative highthroughput screen to assess conditional lethalithy of SEM cells grown in RPMI1640 with dialyzed fetal bovine serum (RPMI+ds) (AID 1963884). Further: nearly all actives have a fitted effect of over 35% in size. Further: potency means the concentration at half of the fitted maximal effect.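 On Viability: series mostly up to about 46 µM; 100% = DMSO control wells and 0% = empty wells without cells.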 Summed up:
as §1

A short description of test [9]: Cellular viability qHTS for adrenocortical cancer (ACC) cell line SW-13 (AID 1963989). Further: nearly all actives have a fitted effect of over 65% in size. Further: potency means the concentration at half of the fitted maximal effect.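 On activity (max response): cells grown in serum-free medium with ITS supplement; on the % scale 0 is the no-effect control and ±100 the full control effect.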 The following applies: SW-13 ACC cells viability, CellTiter-Glo, 48 h; activity (max response): stronger effect = lower value. Summed up: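 SW-13 cells in ITS-supplemented serum-free DMEM were plated overnight, then exposed for 48 h at 37C to compound titrations (up to 46 uM final). Viability was read by CellTiter-Glo luminescence; four-parameter logistic fits gave IC50 and efficacy.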

Test [10] is described as follows: Cellular viability qHTS for adrenocortical cancer (ACC) cell line NCI-H295R (AID 1963990). Further: nearly all actives have a fitted effect of over 60% in size. Further: potency means the concentration at half of the fitted maximal effect. Summed up:
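Luminescent ATP read-out (CellTiter-Glo, 20 min RT) after 48 h drug exposure of NCI-H295R cells; a titration up to 46 uM final. Data normalized to doxorubicin (100% inhibition) and DMSO (0%); 4-parameter fit gives IC50, max response.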

The nature of test [11]: Quantitative highthroughput screen to assess conditional lethalithy of P12 Ichikawa cells grown in Human Plasma-Like Medium with dialyzed fetal bovine serum (HPLM+ds) (AID 1963879). Further: nearly all actives have a fitted effect of over 35% in size. Further: potency means the concentration at half of the fitted maximal effect. On Viability: series mostly up to about 46 µM. The following applies: Potency: viability. Summed up: as §1
The nature of test [12]: Quantitative highthroughput screen to assess conditional lethalithy of P12 Ichikawa cells grown in RPMI1640 with dialyzed fetal bovine serum (RPMI+ds) (AID 1963880). Further: nearly all actives have a fitted effect of over 35% in size. Further: potency means the concentration at half of the fitted maximal effect.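 On Viability: 100% = DMSO wells and 0% = empty wells on each plate.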 The following applies: Potency: P12-Ichikawa viability. Summed up: as §1
Test [13] is described as follows: Quantitative highthroughput screen to assess conditional lethalithy of P12 Ichikawa cells grown in RPMI1640 with untreated serum (RPMI+s) (AID 1963881). Further: nearly all actives have a fitted effect of over 35% in size. Further: potency means the concentration at half of the fitted maximal effect.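 On Viability: series mostly up to about 46 µM; 100% = DMSO wells and 0% = empty wells without cells.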 To be noted: Potency: viability. In short, it runs like this:
as §1

Test [14] can be described thus: Quantitative highthroughput screen to assess conditional lethalithy of SEM cells grown in Human Plasma-Like Medium with dialyzed fetal bovine serum (HPLM+ds) (AID 1963882). In short, it runs like this: as §1

Sequence of Cytochrome P450 3A7 (Homo sapiens) (P24462 whole entry, looked up): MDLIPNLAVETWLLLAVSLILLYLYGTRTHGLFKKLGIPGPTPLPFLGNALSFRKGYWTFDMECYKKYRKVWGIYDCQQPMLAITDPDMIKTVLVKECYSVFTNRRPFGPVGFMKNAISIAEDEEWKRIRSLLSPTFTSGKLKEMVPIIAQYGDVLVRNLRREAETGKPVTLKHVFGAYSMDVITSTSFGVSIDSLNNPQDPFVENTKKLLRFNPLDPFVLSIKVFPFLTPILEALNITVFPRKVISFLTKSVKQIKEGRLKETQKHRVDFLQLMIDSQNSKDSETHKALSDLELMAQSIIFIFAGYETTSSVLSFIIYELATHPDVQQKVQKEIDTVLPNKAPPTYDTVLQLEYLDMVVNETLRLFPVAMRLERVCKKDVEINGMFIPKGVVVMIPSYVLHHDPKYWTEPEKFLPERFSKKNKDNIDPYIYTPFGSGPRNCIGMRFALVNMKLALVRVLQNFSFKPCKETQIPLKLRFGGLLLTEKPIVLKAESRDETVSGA

Consider `CCc1c(O)cc(O)c(C(=O)c2ccc(OCCN3CCOCC3)c(OC)c2)c1CC(=O)N(CCOC)CCOC`, for which the Potency entry in [1] and in test [10] was “inactive” in each case. Besides, the Potency in test [2] was 0.132 µM (active); in test [3], 235 nM (active); in test [4] it was 2.96 µM (active); in test [5] it was 3.32 µM (active); in test [6], 2.35 µM (active); in test [7], 2.96 µM (active). For the same compound, the Potency in test [8] is 2.64 µM (active). In addition, the activity (max response) in [9] is -6.69%.
With `NC1=N[C@H]2[C@H](CS[C@H]2CCCCC(=O)O)N1`, the Potency entry in test [1], in [2], in test [3], in test [4], in [5] and in test [11] was “inactive” each time. Besides, the Potency entry in test [12], in test [7], in test [8] and in test [10] was “inactive” throughout. Also, in test [9], the activity (max response) is 13%.
For the compound `NS(=O)(=O)c1cc2c(cc1Cl)NC(C(Cl)Cl)NS2(=O)=O` (configuration not stated), the Potency entry in test [1], in test [2], in test [3], in test [4], in [5] and in [6] was “inactive” each time. The Potency result in test [12], in test [13], in test [14], in test [7], in [8] and in test [10] was “inactive” throughout. Further, in test [9], the activity (max response) was 15.1% and 11.4%.
As to `CCC[C@@H]1C[C@@H](C(=O)N[C@@H]([C@H]2O[C@H](SC)[C@H](O)[C@@H](O)[C@H]2O)[C@@H](C)O)N(C)C1`, the Potency entry in [1], in [2], in test [3], in [4], in test [5] and in [11] was “inactive” each time. Further, the Potency entry in test [12], in test [13], in [14], in test [7] and in test [10] was “inactive” in each case.
In the case of `Cc1cn([C@H]2C[C@H](N=[N+]=[N-])[C@@H](CO)O2)c(=O)[nH]c1=O`, the Potency entry in test [1], in [2], in test [3], in [14], in [7] and in test [10] was “inactive” throughout. The Potency in test [4] was 1.32 µM (active); in [5], 1.87 µM (active); in test [11], 10.5 µM (active). Also, the activity (max response) in [9] is -7.12%.
On to `NC(=O)c1cccc2cn(-c3ccc([C@@H]4CCCNC4)cc3)nc12`, for which the Potency entry in [1], in test [4], in test [5] and in test [10] was “inactive” each time. Besides, the Potency in test [2] is 9.2 µM (active) and 14.8 µM (active); in test [3], 10.3 µM (active) and 16.6 µM (active).
For the compound `COc1cc2c(cc1OC)CN(CCc1ccc(NC(=O)c3cc(OC)c(OC)cc3NC(=O)c3cnc4ccccc4c3)cc1)CC2`, the Potency result in test [1], in test [2], in test [3], in [4], in test [5] and in test [6] was “inactive” throughout. In addition, the Potency entry in [10] is “inactive”. Moreover, the activity (max response) in test [9] is -4.36%.
`CC[N+](CC)(CC)CCOc1cccc(OCC[N+](CC)(CC)CC)c1OCC[N+](CC)(CC)CC`: the Potency result in [1], in [2], in [3], in [4], in test [5] and in test [11] was “inactive” throughout. Moreover, the Potency result in test [12], in test [13], in test [14], in test [7], in test [8] and in test [10] was “inactive” throughout. Besides, the activity (max response) in test [9] is 11.3% and -11.4%.
Consider `Cn1cnc([N+](=O)[O-])c1Sc1ncnc2nc[nH]c12`, for which the Potency result in test [1] was “inactive”. The Potency in test [2] is 5.9 µM (active); in test [3] it was 2.15 µM (active) and 2.35 µM (active); in [4] it was 6.62 µM (active); in [5] it was 5.26 µM (active); in [6], 2.64 µM (active); in [12], 5.9 µM (active). Also, the Potency was 5.01 µM (active) and 9.2 µM (active) and 7.94 µM (active) in [9]; 3.98 µM (active) and 8.2 µM (active) and 5.62 µM (active) in test [10].
In the case of `Nc1nnc(-c2cccc(Cl)c2Cl)c(N)n1`, the Potency entry in test [1], in [2], in [3], in test [4], in test [5] and in test [11] was “inactive” each time. Also, the Potency entry in test [12], in test [13], in test [14], in test [7], in [8] and in test [10] was “inactive” in each case. Moreover, in test [9], the activity (max response) is 1.68% and 0.0596%.
Consider `O=C1CSC(=O)N1C(CCc1ccncc1)COc1ccc(-c2cccc([N+](=O)[O-])c2)cc1` (configuration not stated), for which the Potency was 1.34 µM (active) in test [1], 7.42 µM (active) in test [2], 4170 nM (active) in test [3] and 7.08 µM (active) in [9]. In addition, the Potency result in test [4], in test [5], in test [11], in [12], in [13] and in [14] was “inactive” throughout.
Consider `CC(C)(Sc1cc(C(C)(C)C)c(O)c(C(C)(C)C)c1)Sc1cc(C(C)(C)C)c(O)c(C(C)(C)C)c1`, for which the Potency result in test [1], in [2], in test [3], in [4], in [5] and in test [6] was “inactive” each time. Moreover, the Potency entry in test [12], in test [13], in [14], in test [7], in test [8] and in [10] was “inactive” in each case. In [9], the activity (max response) is 7.94% and -9.47%.
For `C=CC(=O)Nc1cc2c(Nc3ccc(F)c(Cl)c3)ncnc2cc1OCCCN1CCOCC1`, the Potency result in [1], in test [4] and in [12] was “inactive” in each case. For the same compound, the Potency in test [2] is 596 nM (active) and 742 nM (active); in [3] it was 944 nM (active) and 742 nM (active); in test [5], 2.96 µM (active); in test [6] it was 3.32 µM (active); in test [13] it was 5.26 µM (active); in test [9] it was 3.55 µM (active). Further, the Potency in test [10] is 1.46 µM (active) and 6.31 µM (active).
